Inconclusive results are not listed. A number with no mark means an inactive call. The source made the active and inactive calls. The call rests on the fitted dose curve; in most records, active means well fitted curve in the direction sought with a large enough effect; inconclusive means small, poorly fitted or top-dose-only effect, or another doubt; inactive means no such curve, though single readings can be large or run the other way.
Assay: qHTS for differential inhibitors of proliferation of Plasmodium falciparum line GB4 (AID 1816);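 further: parasite growth measured after 72 h incubation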;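 on activity change, negative = inhibition: 0% = vehicle DMSO and -100% = reference inhibitor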
Conditions: Potency: Plasmodium falciparum GB4 proliferation inhibition; series mostly up to 28.7 µM; activity change, negative = inhibition: at the top concentration
For `CC1(C)CCC=[N+]1[O-]`, the “activity change, negative = inhibition” value was -7.73%. With `CC12C(=O)OC(=O)C1(C)C1CCC2O1` (configuration not stated) the Potency was 4.47 µM (active). In the case of `COc1cc(C(O)CO)ccc1OS(=O)(=O)O` (configuration not stated), the “activity change, negative = inhibition” value is reported as -4.29%. With `COc1ccccc1CNCCCCCCNCCCCCCCCNCCCCCCNCc1ccccc1OC` the Potency was 2.24 µM (active). For `O=C(Nc1cccc(C(=O)Nc2ccc(S(=O)(=O)O)c3cc(S(=O)(=O)O)cc(S(=O)(=O)O)c23)c1)Nc1cccc(C(=O)Nc2ccc(S(=O)(=O)O)c3cc(S(=O)(=O)O)cc(S(=O)(=O)O)c23)c1`, the “activity change, negative = inhibition” value was -16%. In the case of `COc1cc2nc(N3CCN(C(=O)OCc4ccccc4)C(C(=O)NC(C)(C)C)C3)nc(N)c2cc1OC` (configuration not stated), the Potency is reported as 2.82 µM (active). In the case of `O=c1[nH]c2cc([N+](=O)[O-])c([N+](=O)[O-])cc2[nH]c1=O`, the “activity change, negative = inhibition” value is reported as -26.5%. With `O=C(O)[C@@H]1C[C@@H](C(=O)O)N1` the “activity change, negative = inhibition” value was -9.62%. With `N#C/C(=C\c1ccc(O)c(O)c1)C(=O)NCc1ccccc1` the Potency was 11.2 µM (active). For `CCCCCCCCCCCCCCCCCC(=O)NCC(COP(=O)([O-])OCC[N+](C)(C)C)OCC` (configuration not stated), the “activity change, negative = inhibition” value was -11.4%. In the case of `CN1CCC[C@H]1c1cccnc1`, the “activity change, negative = inhibition” value is reported as -4.09%. With `O=C(O)c1cc(=O)c2c(Cl)cc(Cl)cc2[nH]1` the “activity change, negative = inhibition” value was -8.31%. For `O=C(Nc1ccccc1)c1cc([N+](=O)[O-])ccc1Cl`, the Potency was 11.2 µM (active). With `CN1CCc2cc(O)c(O)cc2C(c2ccccc2)C1` (configuration not stated) the Potency was 10 µM (active). In the case of `CC(C)NCC(O)COc1cccc2ccccc12` (configuration not stated), the Potency is reported as 2.51 µM (active). For `CCCN(CC1CC1)c1nc(C)nc(Nc2c(Cl)cc(Cl)cc2Cl)c1Cl`, the Potency was 3.98 µM (active). With `Fc1ccc(C(OCCCc2cnc[nH]2)c2ccc(F)cc2)cc1` the Potency was 1.26 µM (active).
Potency means the concentration at half of the fitted maximal effect.
